Measurements taken from PubChem BioAssay (Tox21).
A number with no mark means an inactive call. Records with an inconclusive call do not appear. Entries that show only a call come without a potency. The source made the active and inactive calls. Unless noted, the call rests on the fitted dose curve; in most records, active means well fitted curve in the direction sought with a large enough effect in the repeat runs; inconclusive means weak or mixed curves; inactive means no such curve, though single readings can be large; an effect the other way counts as inactive or inconclusive.

What was measured:
[1] = qHTS assay to identify small molecule antagonists of the androgen receptor (AR) signaling pathway using the MDA cell line in the presence of 0.5 nM R1881 - cell viability counter screen (AID 1259242); further: nearly all actives have a fitted effect of over 45% in size; further: potency means the concentration at half of the fitted maximal effect
How it was run: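 Fluorescence from CellTiter-Fluor, which reports protease activity of live cells, was read 30 min after reagent addition to MDA-kb2 cells that had been incubated 16 hr with compound and 0.5 nM R1881.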

[2] = qHTS assay to identify small molecule HDAC inhibitors (AID 1259364); further: nearly all actives have a fitted effect of over 45% in size; further: potency means the concentration at half of the fitted maximal effect
How it was run: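 Endogenous HDAC class I/II activity was measured in wild-type HCT-116 cells by HDAC-Glo luminescence after 2 h compound treatment.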

[3] = qHTS assay to identify small molecule HDAC inhibitors - cell viability counter screen (AID 1259365); further: series mostly up to about 92 µM; nearly all actives have a fitted effect of over 50% in size
How it was run: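 CellTiter-Glo luminescence (30 min, room temperature) reported viability after a 2 h compound exposure at 37 C. Cells: wild-type HCT-116, 1,500 per well, seeded the night before.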

[4] = qHTS assay to identify small molecule agonists of the sonic hedgehog signaling (Shh) pathway - cell viability counter screen (AID 1259366); further: nearly all actives have a fitted effect of over 50% in size; further: potency means the concentration at half of the fitted maximal effect
How it was run: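 Cytotoxicity counter screen: CellTiter-Fluor reagent added after 23 h compound exposure, then 1 h at 37C and fluorescence read. Cells were 3T3 Gli1-Luc, seeded 2,000 per well and dosed 4 h post-plating.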

[5] = qHTS assay to identify small molecule antagonists of the sonic hedgehog signaling (Shh) pathway - cell viability counter screen (AID 1259367); further: nearly all actives have a fitted effect of over 55% in size; further: potency means the concentration at half of the fitted maximal effect
How it was run: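 Using CellTiter-Fluor, viability of Gli1-Luc reporter 3T3 cells is read by fluorescence in the wells used for the Shh luciferase assay. Treatment lasts 23 hr with conditioned medium, then reagent 1 hr at 37C.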

[6] = qHTS assay to identify small molecule agonists of the sonic hedgehog signaling (Shh) pathway (AID 1259368; calls by dose curve;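 further: NIH/3T3-derived 3T3Gli1-Luc cells carrying a stable Gli1-driven firefly luciferase reporter; series mostly up to about 92 µM; nearly all actives have a fitted effect of over 15% in size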)
How it was run: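 Luminescent signal was taken as a measure of Gli1-controlled luciferase expression in stably transfected NIH/3T3-derived cells that had been treated for 24 hr with compounds delivered in DMSO.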

[7] = qHTS assay to identify small molecule antagonists of the sonic hedgehog signaling (Shh) pathway (AID 1259369; calls by dose curve; further: nearly all actives have a fitted effect of over 45% in size; further: potency means the concentration at half of the fitted maximal effect)
How it was run: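 Screening used 3T3Gli1-Luc cells at 2,000 per well, compounds delivered in DMSO, and conditioned medium as agonist stimulus; plates incubated 24hr at 37 C and 5% CO2 before a 30min luciferase step.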

[8] = target: Estrogen receptor beta (Homo sapiens) (UniProt Q92731); assay: qHTS assay to identify small molecule agonists of the estrogen receptor beta (ER-beta) signaling pathway (AID 1259377; active means well fitted activation curve with a large enough effect in the signal ratio in the repeat runs, not every such curve was filed as active; the % refers to the signal ratio)
Chain of Estrogen receptor beta (Homo sapiens) (Q92731 whole entry, looked up): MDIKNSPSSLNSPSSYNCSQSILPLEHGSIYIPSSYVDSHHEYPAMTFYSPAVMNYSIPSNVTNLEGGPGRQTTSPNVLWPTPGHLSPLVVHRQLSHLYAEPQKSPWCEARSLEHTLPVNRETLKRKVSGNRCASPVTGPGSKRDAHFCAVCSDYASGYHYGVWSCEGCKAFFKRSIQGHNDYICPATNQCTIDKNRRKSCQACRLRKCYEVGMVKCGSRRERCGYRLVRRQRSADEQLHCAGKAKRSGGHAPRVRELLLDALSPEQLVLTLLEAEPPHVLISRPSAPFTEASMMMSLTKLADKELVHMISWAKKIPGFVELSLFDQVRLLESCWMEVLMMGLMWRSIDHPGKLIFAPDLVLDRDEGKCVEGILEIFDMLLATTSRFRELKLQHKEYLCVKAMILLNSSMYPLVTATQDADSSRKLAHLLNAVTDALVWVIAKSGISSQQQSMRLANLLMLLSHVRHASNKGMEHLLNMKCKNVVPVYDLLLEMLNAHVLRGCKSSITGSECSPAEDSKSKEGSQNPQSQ
How it was run: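 Ratiometric beta-lactamase FRET read-out came after 2 h substrate loading at room temperature. It followed 16 h compound treatment at 37C of GripTite HEK293T cells carrying a UAS-bla reporter, plated in 2% charcoal-stripped FBS medium.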

[9] = target: Estrogen receptor beta (Homo sapiens) (UniProt Q92731); assay: qHTS assay to identify small molecule antagonists of the estrogen receptor beta (ER-beta) signaling pathway (AID 1259378; active means well fitted inhibition curve with a large enough effect in the signal ratio in the repeat runs, not every such curve was filed as active; the % refers to the signal ratio; further: potency means the concentration at half of the fitted maximal effect)
How it was run: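 Antagonist mode: compounds added to beta-lactamase reporter HEK293T ER-beta-UAS cells stimulated with E2 (1nM final), 16 hr at 37C. LiveBLAzer B/G FRET substrate, 2 hours room temperature, fluorescence read-out.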

[10] = qHTS assay to identify small molecule agonists of the androgen receptor (AR) signaling pathway in the presence of an antagonist - cell viability counter screen (AID 1259379); further: nearly all actives have a fitted effect of over 25% in size; further: potency means the concentration at half of the fitted maximal effect
How it was run: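 In MDA-kb2 cells (human breast carcinoma, MMTV-luciferase), compounds at 15 concentrations plus 3.0uM nilutamide; 16 hr, 37C, 0% CO2; CellTiter-Fluor fluorescence read for viability.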

[11] = qHTS assay to identify small molecule antagonists of the estrogen receptor beta (ER-beta) signaling pathway - cell viability counter screen (AID 1259382); further: nearly all actives have a fitted effect of over 55% in size; further: potency means the concentration at half of the fitted maximal effect
How it was run: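 Tox21 10K library tested in qHTS format on ER-beta-bla HEK293T cells stimulated with 1nM E2; 16 hr treatment at 37C. Same-well CellTiter-Glo luminescence served as the cell viability measure.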

[12] = qHTS assay to identify small molecule agonists of the estrogen receptor alpha (ER-alpha) signaling pathway in the presence of an antagonist - cell viability counter screen (AID 1259386);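 further: cells exposed to compounds for 22 h at 37 °C before the viability read; nearly all actives have a fitted effect of over 30% in size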; further: potency means the concentration at half of the fitted maximal effect
How it was run: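 Fluorescent CellTiter-Fluor viability signal from VM7Luc4E2 cells, with the reagent added during the final hour of a 22hr compound exposure at 37C in the presence of 10.0nM ICI-182,780.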

[13] = qHTS assay to identify small molecule agonists of the estrogen receptor beta (ER-beta) signaling pathway - cell viability counter screen (AID 1259380); further: nearly all actives have a fitted effect of over 30% in size; further: potency means the concentration at half of the fitted maximal effect
How it was run: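 Viability of ER-beta-UAS-bla HEK293T cells was determined by CellTiter-Glo luminescence following 16 hr treatment with test compounds at 37C.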

[14] = qHTS assay to identify small molecule agonists or antagonists of the thyroid stimulating hormone receptor (TSHR) signaling pathway - wild type cell line counter screen (AID 1259384; calls by dose curve)
How it was run: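 Counter screen in untransfected Hek293: compounds (15-point titration, triplicate) plus phosphodiesterase inhibitor Ro20-1724 added after 18 h plating; 30 min RT. Intracellular cAMP via competitive d2/cryptate immunoassay, 1 h incubation.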

[15] = target: Thyrotropin receptor (Homo sapiens) (UniProt P16473); assay: qHTS assay to identify small molecule antagonists of the thyroid stimulating hormone receptor (TSHR) signaling pathway (AID 1259385; calls by dose curve; further: nearly all actives have a fitted effect of over 20% in size)
Chain of Thyrotropin receptor (Homo sapiens) (P16473 whole entry, looked up): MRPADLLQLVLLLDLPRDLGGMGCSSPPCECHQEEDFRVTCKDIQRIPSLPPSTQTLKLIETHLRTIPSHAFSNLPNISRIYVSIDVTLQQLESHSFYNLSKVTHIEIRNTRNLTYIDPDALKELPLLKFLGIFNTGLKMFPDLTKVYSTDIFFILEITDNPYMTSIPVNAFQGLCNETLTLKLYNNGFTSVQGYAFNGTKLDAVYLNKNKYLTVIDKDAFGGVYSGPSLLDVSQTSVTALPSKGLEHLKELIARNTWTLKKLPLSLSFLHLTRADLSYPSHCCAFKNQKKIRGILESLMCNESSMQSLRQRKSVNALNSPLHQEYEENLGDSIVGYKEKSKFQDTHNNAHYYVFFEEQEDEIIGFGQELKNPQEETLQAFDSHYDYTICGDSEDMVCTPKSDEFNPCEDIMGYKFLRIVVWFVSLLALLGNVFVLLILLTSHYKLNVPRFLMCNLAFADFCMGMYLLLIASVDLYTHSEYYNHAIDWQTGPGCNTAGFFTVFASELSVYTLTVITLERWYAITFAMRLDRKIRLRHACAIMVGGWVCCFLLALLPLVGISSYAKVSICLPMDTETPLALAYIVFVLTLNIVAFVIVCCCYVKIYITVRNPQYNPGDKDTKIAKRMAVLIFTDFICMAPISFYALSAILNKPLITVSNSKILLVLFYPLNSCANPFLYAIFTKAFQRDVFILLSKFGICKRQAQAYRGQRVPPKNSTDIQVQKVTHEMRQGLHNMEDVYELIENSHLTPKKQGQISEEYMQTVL
How it was run: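 Antagonist mode: compound-treated TSHR-expressing HEK293 cells were stimulated with 1.5 ng/mL TSH (final) in presence of Ro20-1724 for 30 min at RT. HTRF cAMP detection after 1 h; each compound tested at 15 concentrations, triplicate.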

[16] = target: Estrogen receptor (Homo sapiens) (UniProt P03372); assay: qHTS assay to identify small molecule antagonists of the estrogen receptor alpha (ER-alpha) signaling pathway using the BG1 cell line in the presence of 0.1 nM 17-beta-estradiol (AID 1259244); further: nearly all actives have a fitted effect of over 50% in size; further: potency means the concentration at half of the fitted maximal effect
Chain of Estrogen receptor (Homo sapiens) (P03372 whole entry, looked up): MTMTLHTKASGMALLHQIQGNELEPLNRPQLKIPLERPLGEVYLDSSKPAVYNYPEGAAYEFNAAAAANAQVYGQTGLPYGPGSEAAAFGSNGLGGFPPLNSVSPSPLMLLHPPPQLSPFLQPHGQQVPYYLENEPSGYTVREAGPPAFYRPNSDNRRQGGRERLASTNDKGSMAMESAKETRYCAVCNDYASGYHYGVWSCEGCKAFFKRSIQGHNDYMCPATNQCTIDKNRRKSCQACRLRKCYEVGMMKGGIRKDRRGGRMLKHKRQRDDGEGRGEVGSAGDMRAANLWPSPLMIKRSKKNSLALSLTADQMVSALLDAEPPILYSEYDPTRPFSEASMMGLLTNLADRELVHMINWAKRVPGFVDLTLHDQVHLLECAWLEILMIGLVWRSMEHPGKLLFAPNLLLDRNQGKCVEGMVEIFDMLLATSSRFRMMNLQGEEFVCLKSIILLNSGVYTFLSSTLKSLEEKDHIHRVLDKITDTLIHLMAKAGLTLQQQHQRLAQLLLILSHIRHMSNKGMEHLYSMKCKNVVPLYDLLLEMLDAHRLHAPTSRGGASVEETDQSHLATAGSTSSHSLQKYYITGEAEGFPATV
How it was run: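 Quantitative high-throughput screen in VM7Luc4E2 cells: compound plus 0.1 nM E2 (final), 22 h, 37C, 5% CO2; ONE-Glo added, 30 min room temperature, luminescence measured.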

[17] = target: Estrogen receptor (Homo sapiens) (UniProt P03372); assay: qHTS assay to identify small molecule agonists of the estrogen receptor alpha (ER-alpha) signaling pathway in the presence of an antagonist (AID 1259383; calls by dose curve; further: top concentration of the series differs between compounds; nearly all actives have a fitted effect of over 15% in size)
How it was run: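 In VM7Luc4E2 cells, 4,000 per well, compounds at 15 concentrations were co-incubated 22hr at 37C with 10.0nM final ICI-182,780. Luminescence from the stably transfected 4×ERE-luciferase reporter was recorded 30min after ONE-Glo addition.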

[18] = target: Androgen receptor (Homo sapiens) (UniProt P10275); assay: qHTS assay to identify small molecule antagonists of the androgen receptor (AR) signaling pathway using the MDA cell line in the presence of 0.5 nM R1881 (AID 1259243); further: potency means the concentration at half of the fitted maximal effect; nearly all actives have a fitted effect of over 50% in size
Chain of Androgen receptor (Homo sapiens) (P10275 whole entry, looked up): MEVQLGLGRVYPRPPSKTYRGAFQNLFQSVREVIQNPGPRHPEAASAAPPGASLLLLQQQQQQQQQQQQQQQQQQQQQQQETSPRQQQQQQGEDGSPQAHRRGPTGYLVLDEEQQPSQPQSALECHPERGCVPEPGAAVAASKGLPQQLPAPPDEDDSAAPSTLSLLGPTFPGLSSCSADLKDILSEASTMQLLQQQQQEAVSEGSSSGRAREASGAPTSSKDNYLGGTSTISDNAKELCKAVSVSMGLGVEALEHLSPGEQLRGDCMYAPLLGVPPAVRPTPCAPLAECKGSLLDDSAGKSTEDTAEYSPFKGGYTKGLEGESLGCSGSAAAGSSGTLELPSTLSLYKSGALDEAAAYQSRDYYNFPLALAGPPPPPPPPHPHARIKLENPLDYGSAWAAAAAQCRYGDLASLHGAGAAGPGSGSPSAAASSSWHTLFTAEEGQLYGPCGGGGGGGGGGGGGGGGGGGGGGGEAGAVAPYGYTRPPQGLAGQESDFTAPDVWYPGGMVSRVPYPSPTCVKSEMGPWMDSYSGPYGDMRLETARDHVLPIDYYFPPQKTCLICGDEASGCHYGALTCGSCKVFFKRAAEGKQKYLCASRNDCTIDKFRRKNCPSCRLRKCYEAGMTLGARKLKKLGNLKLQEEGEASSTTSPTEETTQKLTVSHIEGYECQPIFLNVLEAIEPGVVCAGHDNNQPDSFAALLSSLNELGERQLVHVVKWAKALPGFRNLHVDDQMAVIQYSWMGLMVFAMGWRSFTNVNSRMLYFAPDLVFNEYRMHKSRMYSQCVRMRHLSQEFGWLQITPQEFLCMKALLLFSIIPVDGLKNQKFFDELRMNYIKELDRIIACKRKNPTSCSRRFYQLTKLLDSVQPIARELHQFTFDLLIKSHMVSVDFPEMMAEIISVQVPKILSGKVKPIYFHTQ
How it was run: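 Inhibition of R1881 (0.5 nM final) induced reporter signal was measured in human MDA-kb2 cells; note the MMTV promoter also responds to GR. Exposure lasted 16 hr at 37C.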

[19] = target: Androgen receptor (Homo sapiens) (UniProt P10275); assay: qHTS assay to identify small molecule agonists of the androgen receptor (AR) signaling pathway in the presence of an antagonist (AID 1259381; calls by dose curve; further: nearly all actives have a fitted effect of over 15% in size)
How it was run: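 Here, 15-concentration compound series were pin-transferred onto MDA-kb2 MMTV-luciferase cells already dosed with nilutamide (3.0uM final). After 16hr at 37C, ONE-Glo was added and luminescence read 30min later at room temperature.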

[20] = qHTS assay to identify small molecule phospholipidosis (PLD) inducers (AID 1259344; active means well fitted curve in the direction sought with a large enough effect; an effect the other way counts as inactive or inconclusive)
How it was run: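 Fluorescent phospholipid staining (LipidTOX Red) measured by automated microscopy in fixed HepG2 cells after 24 h treatment; nuclei counterstained with Hoechst 33342; amiodarone as reference inducer.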

CCCC(=O)OC(C)(C)Cc1ccccc1
Potency [1]: inactive | Potency [2]: inactive | Potency [3]: inactive | Potency [4]: inactive | Potency [5]: inactive | Potency [6]: inactive | Potency [7]: inactive | Potency [8]: inactive | Potency [9]: inactive | Potency [10]: inactive | Potency [11]: inactive | Potency [12]: inactive

Cc1cccc2cccnc12
Potency [1]: inactive | Potency [2]: inactive | Potency [3]: inactive | Potency [4]: inactive | Potency [5]: inactive | Potency [6]: inactive | Potency [7]: inactive | Potency [8]: inactive | Potency [9]: inactive | Potency [10]: inactive | Potency [13]: inactive | Potency [11]: inactive | outcome [14]: inactive | Potency [15]: inactive | Potency [12]: inactive

CC1(C)CCC[C@]2(C)[C@H]3CCO[C@]3(C)CC[C@@H]12
Potency [1]: inactive | Potency [2]: inactive | Potency [3]: inactive | Potency [4]: inactive | Potency [5]: inactive | Potency [6]: inactive | Potency [7]: inactive | Potency [10]: inactive | Potency [13]: inactive | Potency [11]: inactive | outcome [14]: inactive | Potency [15]: inactive | Potency [12]: inactive

COc1ccc(NC(=O)CC(C)=O)cc1
Potency [1]: inactive | Potency [3]: inactive | Potency [4]: inactive | Potency [5]: inactive | Potency [6]: inactive | Potency [7]: inactive | Potency [8]: inactive | Potency [9]: inactive | Potency [10]: inactive | Potency [13]: inactive | Potency [11]: inactive | Potency [15]: inactive | Potency [12]: inactive

OCCN1CCN(CCCN2c3ccccc3Sc3ccc(C(F)(F)F)cc32)CC1
Potency [16]: inactive | Potency [2]: inactive | Potency [3]: inactive | Potency [5]: inactive | Potency [6]: inactive | Potency [8]: inactive | Potency [13]: 26.6 µM (active) | Potency [11]: 21.1 µM (active) | outcome [14]: inactive | Potency [15]: inactive | Potency [12]: inactive

COc1cccc(OC)c1C(=O)O
Potency [1]: inactive | Potency [2]: inactive | Potency [3]: inactive | Potency [5]: inactive | Potency [6]: inactive | Potency [7]: inactive | Potency [8]: inactive | Potency [9]: inactive | Potency [10]: inactive | Potency [13]: inactive | Potency [11]: inactive | outcome [14]: inactive | Potency [15]: inactive

CCC(C)[O-].CCC(C)[O-].CCOC(=O)/C=C(/C)[O-].[Al+3]
Potency [1]: inactive | Potency [2]: inactive | Potency [3]: inactive | Potency [5]: inactive | Potency [6]: inactive | Potency [7]: inactive | Potency [10]: inactive | Potency [13]: inactive | Potency [11]: inactive | Potency [15]: inactive | Potency [12]: inactive

S=C([S-])NCCNC(=S)[S-].S=C([S-])NCCNC(=S)[S-].[Mn+2].[Zn+2]
Potency [1]: inactive | Potency [2]: inactive | Potency [3]: inactive | Potency [5]: inactive | Potency [6]: inactive | Potency [8]: inactive | Potency [10]: inactive | Potency [11]: inactive | outcome [14]: inactive | Potency [15]: inactive

Cc1ccc(C(=O)O)cc1
Potency [1]: inactive | Potency [2]: inactive | Potency [3]: inactive | Potency [5]: inactive | Potency [6]: inactive | Potency [10]: inactive | Potency [13]: inactive | Potency [11]: inactive | outcome [14]: inactive | Potency [15]: inactive | Potency [12]: inactive

Clc1nnc(Cl)c2ccccc12
Potency [16]: inactive | Potency [2]: inactive | Potency [3]: inactive | Potency [4]: inactive | Potency [5]: inactive | Potency [6]: inactive | Potency [10]: 15.3 µM (active) | Potency [13]: inactive | Potency [11]: inactive | Potency [17]: inactive | Potency [12]: inactive

CNC(=O)c1ccccc1Sc1ccc2c(/C=C/c3ccccn3)n[nH]c2c1
Potency [4]: 13.3 µM (active) | Potency [6]: inactive | Potency [10]: 26.6 µM (active) | outcome [14]: inactive | Potency [15]: inactive

CN(C)[C@@H](CCOc1cccc2ccccc12)c1ccccc1
Potency [18]: 26.6 µM (active) | Potency [16]: inactive | Potency [2]: inactive | Potency [3]: inactive | Potency [6]: inactive | Potency [7]: 29.8 µM (active) | Potency [8]: inactive | Potency [9]: 29.8 µM (active) | Potency [10]: 29.8 µM (active) | Potency [13]: 23.7 µM (active) | outcome [19]: inactive | Potency [11]: 15 µM (active) | Potency [17]: inactive | outcome [14]: inactive | Potency [15]: inactive | Potency [12]: inactive

CC[N+](CC)(CC)CCOC(=O)C(C1CCCC1)C1CCCC1
PLD induction [20]: 0.0817% [at 7.66 µM] | Potency [2]: inactive | Potency [3]: inactive | Potency [4]: inactive | Potency [5]: inactive | Potency [6]: inactive | Potency [7]: inactive | Potency [10]: 33.5 µM (active) | Potency [11]: inactive | Potency [17]: inactive | Potency [12]: inactive

Cc1cc(-c2ccc(N=Nc3cc(S(=O)(=O)O)c4ccccc4c3N)c(C)c2)ccc1N=Nc1cc(S(=O)(=O)O)c2ccccc2c1N
Potency [16]: 7.74 µM (active) | Potency [2]: inactive | Potency [3]: inactive | Potency [4]: inactive | Potency [5]: inactive | Potency [6]: inactive | Potency [8]: inactive | Potency [10]: 3.88 µM (active) | Potency [11]: inactive | outcome [14]: inactive | Potency [15]: inactive | Potency [12]: 30.8 µM (active)

O=C(O)c1cc(N=Nc2ccc([N+](=O)[O-])cc2)ccc1O
Potency [16]: inactive | Potency [2]: 0.848 µM (active) | Potency [3]: inactive | Potency [5]: 30.1 µM (active) | Potency [6]: inactive | Potency [7]: inactive | Potency [10]: 60 µM (active) | Potency [17]: inactive | outcome [14]: inactive | Potency [15]: inactive

COc1cc(S(=O)(=O)O)c(C)cc1N=Nc1c(O)ccc2cc(S(=O)(=O)O)ccc12
Potency [1]: 24.3 µM (active) | Potency [2]: inactive | Potency [4]: 27.3 µM (active) | Potency [5]: 24.3 µM (active) | Potency [6]: inactive | Potency [7]: inactive | Potency [10]: 27.3 µM (active) | Potency [13]: inactive | Potency [11]: inactive | Potency [17]: inactive | Potency [12]: 17.2 µM (active)
